# How the values were obtained:
# Test in all cases: thermal shift delta Tm vs DMSO control; higher = stronger stabilization (binding)
# Conditions in all cases: 12.5 µM; protein concentration 2 µM
# LOC_OS02G45750-cb003 = tested on: LOC_OS02G45750-cb003
# Method in brief: (§1)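 Purified, E. coli-expressed rice kinase domain constructs were tested by differential scanning fluorimetry in 96-well plates: 19.5 μl of 2 μM kinase in 100 mM potassium phosphate pH 7.5, 150 mM NaCl, 10% glycerol, 5 × SYPRO Orange, plus compound in DMSO. Fluorescence was read from 25°C to 95°C at 0.05°C/s. Melting temperatures came from Boltzmann fits, and the shift is the triplicate mean relative to protein with DMSO alone.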
# LOC_OS02G54510-cb004 = tested on: LOC_OS02G54510-cb004
# Method in brief: as §1
# LOC_OS03G04050-cb001 = tested on: LOC_OS03G04050-cb001
# Method in brief: as §1
# LOC_OS03G12390-cb001 = tested on: LOC_OS03G12390-cb001
# Method in brief: as §1
# LOC_OS03G27990-cb004 = tested on: LOC_OS03G27990-cb004
# Method in brief: as §1
# LOC_OS03G50450-cb001 = tested on: LOC_OS03G50450-cb001
# Method in brief: as §1
# LOC_OS03G50810-cb003 = tested on: LOC_OS03G50810-cb003
# Method in brief: as §1
# LOC_OS04G35114-cb001 = tested on: LOC_OS04G35114-cb001
# Method in brief: as §1
# LOC_OS04G38480-cb003 = tested on: T1, LOC_OS04G38480-cb003
# T1 sequence (whole entry): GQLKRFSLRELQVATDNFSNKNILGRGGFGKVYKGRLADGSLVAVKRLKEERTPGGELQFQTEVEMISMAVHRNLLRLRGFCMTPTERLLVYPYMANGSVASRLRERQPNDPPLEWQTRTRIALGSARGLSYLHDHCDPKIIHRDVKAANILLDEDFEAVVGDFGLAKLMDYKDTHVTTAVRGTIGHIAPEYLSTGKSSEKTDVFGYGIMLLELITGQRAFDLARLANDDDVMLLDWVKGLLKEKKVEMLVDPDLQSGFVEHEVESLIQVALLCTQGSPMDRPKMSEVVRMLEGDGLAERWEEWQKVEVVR
# Method in brief: as §1
# LOC_OS04G41100-cb001 = tested on: T2, LOC_OS04G41100-cb001
# T2 sequence (whole entry): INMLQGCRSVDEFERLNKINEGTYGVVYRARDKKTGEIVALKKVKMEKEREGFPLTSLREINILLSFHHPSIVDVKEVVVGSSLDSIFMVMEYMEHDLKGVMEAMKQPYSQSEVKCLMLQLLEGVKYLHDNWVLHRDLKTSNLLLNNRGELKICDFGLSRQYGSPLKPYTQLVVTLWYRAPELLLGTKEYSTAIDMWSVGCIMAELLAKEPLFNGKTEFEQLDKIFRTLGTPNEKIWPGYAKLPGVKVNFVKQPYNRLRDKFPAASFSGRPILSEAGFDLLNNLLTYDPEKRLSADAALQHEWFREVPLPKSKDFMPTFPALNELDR
# Method in brief: as §1
# LOC_OS04G57630-cb004 = tested on: LOC_OS04G57630-cb004
# Method in brief: as §1
# LOC_OS05G07850-cb002 = tested on: LOC_OS05G07850-cb002
# Method in brief: as §1
# LOC_OS05G16824-cb004 = tested on: LOC_OS05G16824-cb004
# Method in brief: as §1
# LOC_OS05G28520-cb001 = tested on: LOC_OS05G28520-cb001
# Method in brief: as §1
# LOC_OS05G30820-cb001 = tested on: LOC_OS05G30820-cb001
# Method in brief: as §1
# LOC_OS05G43570-cb004 = tested on: LOC_OS05G43570-cb004
# Method in brief: as §1
# LOC_OS06G16330-cb003 = tested on: LOC_OS06G16330-cb003
# LOC_OS06G16330-cb003, sequence (as listed by the source): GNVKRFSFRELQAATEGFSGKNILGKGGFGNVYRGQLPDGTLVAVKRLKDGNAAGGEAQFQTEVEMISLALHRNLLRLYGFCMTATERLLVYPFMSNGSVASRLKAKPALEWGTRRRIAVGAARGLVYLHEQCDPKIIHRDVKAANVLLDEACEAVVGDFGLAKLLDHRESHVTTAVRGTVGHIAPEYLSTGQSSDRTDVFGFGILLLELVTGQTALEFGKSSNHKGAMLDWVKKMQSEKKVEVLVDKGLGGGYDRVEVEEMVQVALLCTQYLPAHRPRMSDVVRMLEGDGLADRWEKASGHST
# Method in brief: as §1
# LOC_OS06G22820-cb001 = tested on: T3, LOC_OS06G22820-cb001
# T3 sequence (whole entry): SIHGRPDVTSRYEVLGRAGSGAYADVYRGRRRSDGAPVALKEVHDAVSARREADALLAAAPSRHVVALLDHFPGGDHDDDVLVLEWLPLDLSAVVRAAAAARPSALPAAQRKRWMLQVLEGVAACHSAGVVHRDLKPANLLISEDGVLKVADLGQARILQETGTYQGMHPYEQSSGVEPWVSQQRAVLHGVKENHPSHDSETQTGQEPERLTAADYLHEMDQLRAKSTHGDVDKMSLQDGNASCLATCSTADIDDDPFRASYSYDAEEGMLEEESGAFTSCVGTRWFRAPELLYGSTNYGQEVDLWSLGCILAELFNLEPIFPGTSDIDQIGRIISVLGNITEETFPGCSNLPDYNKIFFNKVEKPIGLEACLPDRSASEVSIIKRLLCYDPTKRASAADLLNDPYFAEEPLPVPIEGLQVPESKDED
# Method in brief: as §1
# LOC_OS07G06570-cb004 = tested on: LOC_OS07G06570-cb004
# Method in brief: as §1
# LOC_OS07G07230-cb001 = tested on: LOC_OS07G07230-cb001
# Method in brief: as §1
Structure (SMILES),thermal shift delta Tm (LOC_OS02G45750-cb003) [°C],thermal shift delta Tm (LOC_OS02G54510-cb004) [°C],thermal shift delta Tm (LOC_OS03G04050-cb001) [°C],thermal shift delta Tm (LOC_OS03G12390-cb001) [°C],thermal shift delta Tm (LOC_OS03G27990-cb004) [°C],thermal shift delta Tm (LOC_OS03G50450-cb001) [°C],thermal shift delta Tm (LOC_OS03G50810-cb003) [°C],thermal shift delta Tm (LOC_OS04G35114-cb001) [°C],thermal shift delta Tm (LOC_OS04G38480-cb003) [°C],thermal shift delta Tm (LOC_OS04G41100-cb001) [°C],thermal shift delta Tm (LOC_OS04G57630-cb004) [°C],thermal shift delta Tm (LOC_OS05G07850-cb002) [°C],thermal shift delta Tm (LOC_OS05G16824-cb004) [°C],thermal shift delta Tm (LOC_OS05G28520-cb001) [°C],thermal shift delta Tm (LOC_OS05G30820-cb001) [°C],thermal shift delta Tm (LOC_OS05G43570-cb004) [°C],thermal shift delta Tm (LOC_OS06G16330-cb003) [°C],thermal shift delta Tm (LOC_OS06G22820-cb001) [°C],thermal shift delta Tm (LOC_OS07G06570-cb004) [°C],thermal shift delta Tm (LOC_OS07G07230-cb001) [°C]
COc1cc(Nc2ncc(F)c(Nc3ccc4c(n3)NC(=O)C(C)(C)O4)n2)cc(OC)c1OC [R406 (free base)],4.87,3.74,0.5,7.52,1.81,8.85,4.46,2.9,4.51,1.22,2.15,13,12.6,0.85,1.44,0.79,14.8,0.44,0.75,-0.18
COc1ccc(S(=O)(=O)N(C(C)=O)c2ccccc2/C=C/c2cc[n+]([O-])cc2)cc1,-0.35,-0.24,0.19,0.13,-0.03,0.17,0.09,0.01,0.55,0.61,0.43,0.92,-6.15,0.67,0.66,0.45,0.41,0.58,1.06,0.31
CN1CCC(CNc2ccc3ncc(-c4cccc(OC(F)(F)F)c4)n3n2)CC1 [SGI-1776 free base],3.47,0.36,-0.12,0.16,0.31,0.18,3.02,4.33,1.08,0.53,1.46,12,3.25,0.98,0.86,0.36,3.37,0.41,0.32,0.72
C[C@@H](NC(=O)c1ncnc(N)c1Cl)c1ncc(C(=O)Nc2cc(C(F)(F)F)c(Cl)cn2)s1,0.64,6.43,0.36,0.49,0.28,0.42,-0.01,0.39,0.76,0.71,0.51,4.01,-2.64,1.62,0.73,0.28,0.58,0.53,1.4,0.05
Cc1ccc(Nc2nccc(N(C)c3ccc4c(C)n(C)nc4c3)n2)cc1S(N)(=O)=O [Pazopanib],3.24,0.61,0.35,0.19,0.23,0.21,0.98,4.53,1.63,3.44,1.64,7.82,3.43,0.62,0.59,-0.2,4.07,0.36,1.66,0.5
COc1cc2c(Oc3ccc(NC(=O)C4(C(=O)Nc5ccc(F)cc5)CC4)cc3F)ccnc2cc1OCCCN1CCOCC1,3.41,2.08,0.79,0.18,0.69,0.65,3.35,3.93,3.42,1.7,6.98,13.9,5.71,16,0.55,0.27,9.02,0.8,0.2,0.3
Cn1cnc(N)c2ncnc1-2 [3-Methyladenine (3-MA)],0.36,0.39,0.47,-0.25,0.15,0.39,0.4,0.91,1.15,0.12,-0.01,0.75,-3.2,0.15,0.64,0.46,-0.06,0.64,0.43,0.03
COc1cccc2cc(-c3nc([C@H]4CC[C@H](C(=O)O)CC4)n4ncnc(N)c34)[nH]c12,0.26,0.38,0.31,0.34,0.03,0.32,0.58,3.43,0.98,0.32,0.17,3.87,-4.58,0.34,0.73,0.5,-0.07,0.66,0.52,0.08
Nc1ncnc2c1c(-c1cnc3[nH]ccc3c1)nn2C1CCCC1,2.27,3.34,0.54,5.27,1.19,0.86,0.88,4.32,1.28,0.51,0.91,4.79,1.22,0.54,0.76,1.19,3.18,0.34,0.72,0.21
COc1ccc([C@@H]2OC[C@H]3[C@@H]2CO[C@@H]3c2ccc(O[C@@H]3O[C@H](CO)[C@@H](O)[C@H](O)[C@H]3O)c(OC)c2)cc1OC [Forsythin],0.82,-0.05,0.35,0.34,0.18,0.11,0.2,-0.23,-0.32,-0.14,-0.22,-0.42,-9.57,0.25,-0.02,0.21,-0.18,0.41,0.89,0.9
CN1CCN(c2ccc3nc(-c4c(N)c5c(F)cccc5[nH]c4=O)[nH]c3c2)CC1 [Dovitinib (TKI258) Lactate],16.7,2.48,1.03,5.56,8.6,5.37,7.48,10,3.95,1.24,4.11,8.85,14.8,1.89,1.87,0.71,8.12,0.62,1.96,0.72
CC(C)(C)S(=O)(=O)c1ccc2nccc(Nc3n[nH]c4ccc(F)cc34)c2c1,0.81,0.59,0.15,0.75,0.12,-0.21,0.11,3.68,0.32,0.12,0.34,2.55,-0.25,-0.33,0.52,0.22,0.6,0.36,0.6,0.92

# — the supplement of paper PMC9694430
